Pf growth 48h: Primary qHTS for delayed death inhibitors of the malarial parasite plastid, 48 hour incubation; P. falciparum luciferase growth in erythrocytes, 48 h; Potency, µM (series often up to 28.7 µM), without a hit: at the top dose activity change, negative = inhibition, most hits filed as inhibitors; 310,000 tested, 5.9% active; AID 504832, 2011; note: % is set by controls: 0 for no effect and ±100 for the full control effect
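Compounds are pin-transferred into medium, infected erythrocytes (2% hematocrit, 0.1% parasitemia final) are added, and plates sit one parasite generation at 37 C in 5% CO2. Detection reagent is then added and luminescence measured.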
Pf growth 96h: Primary qHTS for delayed death inhibitors of the malarial parasite plastid, 96 hour incubation. P. falciparum luciferase reporter growth, 96 h. Potency, µM (series often up to 28.7 µM), without a hit: at the highest dose activity change, negative = inhibition, usual class: inhibitors. 320,000 tested, 6.9% active. AID 504834, 2011; note: % is set by controls: 0 for no effect and ±100 for the full control effect
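Readout is luminescence from an integrated firefly luciferase in P. falciparum. Red cells, 2% hematocrit and 0.05% parasitemia final, were cultured with compound through two parasite generations (96 hours) at 37 C, 5% CO2.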
NS1 inh: qHTS Assay for Inhibitors of Influenza NS1 Protein Function; Potency, µM (highest dose often 46.1 µM), inactives show top-dose activity, positive = more growth; 270,000 tested, 0.4% active; calls by dose curve; note: actives are rising curves; nearly all actives have a fitted effect of over 50% in size
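Read-out: OD600 growth recovery of NS1-expressing budding yeast. Cells grown overnight at 30C in -URA glucose medium, washed, resuspended and diluted 1:100 in 2% galactose assay medium, pH 6.0. Same strain lacking NS1 served as positive control.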
Sm TGR block: qHTS Assay for the Inhibitors of Schistosoma Mansoni Peroxiredoxins; Schistosoma mansoni thioredoxin glutathione reductase (TGR), Q962Y6; purified TGR, DTNB reduction, TNB absorbance 405 nm; Potency, µM (top dose mostly 114 µM), for the others: top-dose activity change, negative = inhibition, most hits filed as inhibitors; 360,000 tested, 3% active; note: % is set by controls: 0 for no effect and ±100 for the full control effect; nearly all actives have a fitted effect of over 60% in size
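TGR 20 nM + NADPH 100 uM (dispensed conc.), cpd preinc 15 min RT; start with NADPH (500 uM addition) then DTNB (15 mM addition). Kinetic TNB absorbance, 405 nm filter. Four-parameter Hill fit across titration.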
AMA1-RON2 inh: qHTS for Inhibitors of AMA1-RON; Towards Development of Antimalarial Drug Lead: Primary Screen; Plasmodium falciparum AMA1 (3D7) - RON2 peptide interaction; AlphaScreen AMA1-biotinylated RON2 peptide binding; Potency, µM (titrated, usually from 58.2 µM), for the others: at the top dose activity change, negative = inhibition, usual class: inhibitors; 360,000 tested, 0.2% active; AID 720542, 2013;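 note: 0% = vehicle wells and -100% = peptide control; nearly all actives have a fitted effect of over 45% in size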
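AMA1 (3D7) with his tag at 25 nM final met compounds first, then biotinylated RON2 peptide at 25 nM; detection used donor plus acceptor beads, 10 µg/mL apiece, read by AlphaScreen after 30 min at room temperature.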
The depositor's hits bear a star; ? = inconclusive; nt = no result given; [ ] = another dose, or the depositor's remark. Shown are actives, neighbours in structure and some others; about 11% of the full set was active somewhere. Unless noted, calls come from the whole dose curve; as a rule, active = well fitted curve in the direction sought with a large enough effect; inconclusive = small, poorly fitted or top-dose-only effect, or another doubt; inactive = no such curve, though single readings can be large; an effect the other way counts as inactive or inconclusive. Potency is the fitted concentration of half-maximal effect.

SMILES | Pf growth 48h | Pf growth 96h | NS1 inh | Sm TGR block | AMA1-RON2 inh
COc1ccc(S(=O)(=O)NCCCO)cc1-c1nnc2c3ccccc3c(C)nn12 | nt | nt | nt | -5% | nt
COc1ccc(-c2csc(NC(=O)CCS(=O)(=O)c3ccccc3)n2)c(OC)c1 | -25% | ? | -5% | 14µM* | 1%
Cc1ccc(NC(=O)CSc2nnc(C)c(=O)[nH]2)cc1 | nt | nt | nt | 6% | nt
O=C(C=Cc1ccco1)N1CCOCC1 | nt | nt | nt | nt | 11%
CCc1ccc(S(=O)(=O)c2cnc3ccc(OC)cc3c2N2CCCC(C)C2)cc1 (stereo unspecified) | nt | nt | nt | 2% | nt
CC(Oc1ccccc1)C(=O)NC1=NCCS1 (stereo unspecified) | 304% | ? | -1% | -3% | 17%
CCN(c1cccc(C)c1)S(=O)(=O)c1ccc(-c2cc(C)no2)s1 | ? | 12µM* | -4% | 6% | 11%
CCCc1cc(C(=O)NC2CCCN(Cc3ccccc3F)C2)no1 (stereo unspecified) | -15% | 10µM* | -5% | -4% | -8%
COc1cc(/C=C/c2cc[n+](C)cc2)ccc1OCC(=O)Nc1ccc(Cl)c(Cl)c1 | ? | -20% | -6% | ? | 1%
CSc1nc(NCC(C)O)c2c3c(sc2n1)CN(C)CC3 (stereo unspecified) | ? | 6.6µM* | 0% | -19% | 0%
CC1(C)C2CCC1(C)C(Nc1ccccc1)C2 (stereo unspecified) | -15% | ? | 4% | -8% | -1%
CCc1nnc(NC(=O)c2ccc(OC)c(S(=O)(=O)N3CCCC3)c2)s1 | ? | ? | nt | -8% | -13%[11.6 µM]
CCCCC(CC)COC(=O)C(C#N)=C(c1ccccc1)c1ccccc1 (stereo unspecified) | 2.6µM* | 2.6µM* | nt | -30% | 12%
COC(=O)C1=C(c2cccc(OCc3ccccc3)c2)C[C@@H]2CC[C@H]1N2C(=O)NCc1ccc(N(C)C)cc1 | 8.3µM* | ? | nt | -5% | 11µM*
CNC(=O)C1CCC(Cn2c(=O)c3sccc3n(CC(=O)N3CCCC3)c2=O)CC1 (stereo unspecified) | nt | nt | nt | -8% | nt
Nc1c(C(=O)N/N=C/c2cccnc2)oc2nc(-c3ccco3)cc(-c3ccco3)c12 | ? | ? | 4% | 13µM* | 51%
O=C(O)c1ccc(NC(=O)N2C[C@H]3C[C@@H](C2)c2cccc(=O)n2C3)cc1 | 3% | ? | 3% | 5% | 7%
CC(=O)c1ccc(NC(=O)c2ccc(CN3C(=O)CCn4nc(C)cc43)cc2)cc1 | nt | nt | nt | 1% | nt
CSc1ccc(/C=C/C(=O)OCC(=O)N(C)CCC#N)cc1 | 40% | 11% | nt | 6% | -20%
Cc1c(CN2CCC(n3nccc3NC(=O)C3CC3)CC2)[nH]c2ccccc12 | ? | 4% | 0% | -19% | -6%
O=C(NN1C(=O)C2C3C=CC(O3)C2C1=O)c1cccc(Br)c1 (stereo unspecified) | -1% | 17% | 2% | 22µM* | 5%
COc1ccc(S(=O)(=O)NCCc2cn3ccsc3n2)cc1OC | nt | nt | nt | 40µM* | nt
COc1cc(NC(=S)Nc2ccc(Br)cc2Cl)c(OC)cc1Cl | ? | ? | 15% | -21% | -2%
Cc1nnc(N/N=C/c2cccc(C(F)(F)F)c2)n1N | -4% | 15µM* | -67% | -17% | 100%
CC(C)c1ccc(S(=O)(=O)NCc2ccc3c(c2)OCO3)cc1 | 7% | 10µM* | -20% | 4% | 4%
SMILES | Pf growth 48h | Pf growth 96h | NS1 inh | Sm TGR block | AMA1-RON2 inh
S=C(N/N=C/c1cccs1)NC1CC2CCC1C2 (stereo unspecified) | ? | 10µM* | -44% | 2% | 11%
Cc1ccc(NC(=O)c2ncn[nH]2)cc1 | 51% | -24% | -2% | nt | -3%
Cn1c(=O)c2c(ncn2CC(=O)N/N=C/C(Cl)=C/c2ccccc2)n(C)c1=O | 17% | 43% | 2% | -2% | 7%
Clc1ccc2c(N3CCC(CCC4CCN(c5ncnc6cc(Cl)ccc56)CC4)CC3)ncnc2c1 | nt | nt | 0% | nt | nt
CCN(CC)c1ccc(S(=O)(=O)N2CCOCC2)cc1NC(=O)COC(=O)/C=C/c1ccccc1 | nt | nt | nt | nt | -10%
Cc1ccc(C(=O)NC2CC(C)(C)NC(C)(C)C2)cc1S(=O)(=O)N1CCOCC1 | nt | nt | nt | nt | 0%
CCCn1c(CCC(=O)Nc2ccccc2Cc2ccccc2)nc2cc(S(=O)(=O)N3CCOCC3)ccc21 | nt | 2.3µM* | 6% | -3% | 8%
CN(Cc1ccccc1)c1cc2c(c3c1ccn3C)C1CCC2C1 (stereo unspecified) | nt | nt | nt | nt | 16µM*
Cn1cccc1CNCCc1ccccc1F | -5% | 2.6µM* | 1% | -30% | -23%
CNCCC=C1c2ccccc2CCc2ccccc21 | 11µM* | 9.5µM* | -6% | -16% | -2%
CC1(C)CC(=O)C(C2C3=C(CC(C)(C)CC3=O)Oc3ccccc32)C(=O)C1 (stereo unspecified) | -9% | 1% | -2% | 5µM* | 1%
Cc1ccc(C2C3CN(C(C)C)CC=C3C(C#N)=C(N)C2(C#N)C#N)cc1 (stereo unspecified) | 8.3µM* | 0% | 24% | ? | 31%
CCC(=O)N(C1=C(NC(C)C)C(=O)c2ccccc2C1=O)C(C)C | 0.13µM* | 0.066µM* | -2% | -32% | 0%
CCN(C[C@H]1N[C@@](C)(C(=O)OC)[C@H]2C(=O)N(C)C(=O)[C@@H]12)S(=O)(=O)c1ccc(OC)cc1 | nt | nt | nt | nt | -2%
C=CCn1c(SC(C)C(=O)c2c(N)n(C)c(=O)n(C)c2=O)nnc1-c1ccoc1C (stereo unspecified) | 12µM* | 8.3µM* | nt | 1% | -6%
COC(=O)C1=C(c2ccc(F)cc2OCc2ccccc2)C[C@@H]2CC[C@H]1N2C(=O)NCCc1ccc(F)cc1 | 12µM* | ? | nt | 3% | 0%
COC(=O)C1=C(c2ccc3ccccc3c2)C[C@@H]2CC[C@H]1N2C(=O)N1CCC(C)CC1 | 9.3µM* | ? | nt | -16% | -2%
COc1cccc(NC(=O)c2cccs2)c1 | 77% | ? | -99% | 2% | 0%

Compound activity as filed in PubChem.
